Screening results deposited in PubChem by National Center for Advancing Translational Sciences (NCATS).
This is a sample that favours compounds with a hit; in the whole collection about 7.6% have one here.
KB-3-1 tox: KB-3-1 parental cell cytotoxicity; KB-3-1 viability, CellTiter-Glo ATP luminescence, 72 h; Potency, µM (series often up to 46.1 µM), hits mostly cytotoxic; 400,000 tested, 1.4% active; note: potency is the fitted concentration of half-maximal effect; % is set by controls: 0 for no effect and ±100 for the full control effect; nearly all actives have a fitted effect of over 60% in size
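Parental KB-3-1 viability, qHTS format: 72 h compound exposure, 37 °C; CellTiter-Glo; media-only wells and DMSO plates as controls; concentration-effect fits on corrected data.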
SW480 rereplic: DNA re-replication induction in SW480 cells. 340,000 tested, 1.8% active. SW480 DNA re-replication, Hoechst DNA content imaging, 48 h. Potency, µM (top dose mostly 46.1 µM), for inactives: top-dose re-replication activation, actives largely listed as activators. AID 624297; note: potency is the fitted concentration of half-maximal effect; % of control where 0% means no effect; nearly all actives have a fitted effect of over 55% in size
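First, 250 cells per well were seeded. Next, compound or vehicle (23 nL) was pinned in, plates sat 48 hr at 37 C. Finally Hoechst was added for 40 min before fluorescence scanning.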
KB-V1 cytotox: KB-V1 MDR subline cytotoxicity; 400,000 tested, 3.4% active; Potency, µM (top dose mostly 46.1 µM), hits mostly cytotoxic; AID 1347076; KB-V1 MDR cells viability, CellTiter-Glo, 72 h; note: potency is the fitted concentration of half-maximal effect; % is set by controls: 0 for no effect and ±100 for the full control effect; nearly all actives have a fitted effect of over 60% in size
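Cytotoxicity toward P-gp-expressing KB-V1 cells was determined as loss of CellTiter-Glo luminescence after 72 h at 37 degrees C. Compounds were tested in quantitative HTS format across a concentration range, with curves fitted to normalized data.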
KCNH2 WT inh: inhibitors of human wildtype KCNH2 potassium channel; U2OS, BacMam KCNH2, thallium flux FluxOr; active compounds read low; 340,000 tested, 0.37% active; Q12809; activity change, % at 1.84 µM; AID 720551;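 active = maximum activity change below -70%; inconclusive = maximum activity change between -70% and -50%; inactive = maximum activity change above -50%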; note: % is set by controls: 0 for no effect and ±100 for the full control effect
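U2OS cells were transduced with wild-type KCNH2 virus (2.03 x 10^8 / mL) for 4 h at room temperature, then cultured overnight at 37 C. Thallium flux was read with FluxOr dye. Rate constants were normalized to DMSO controls.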
KCNH2 3.1 block: blocks the human KCNH2 3.1 channel isoform | activity change, % (tested at about 1.8 µM) | U2OS KCNH2 3.1, thallium flux FluxOr; active compounds read low | 340,000 tested, 0.95% active;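 active = maximum activity change below -70%; inconclusive = maximum activity change from -70% to -50%; inactive = maximum activity change above -50%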;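 note: thallium influx rate constant from kinetic fluorescence after stimulation buffer; % is set by controls: 0 for no effect and ±100 for the full control effect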
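FluxOr-based Tl+ influx in U2OS cells transduced with KCNH2 3.1 virus; rate constants normalized to DMSO controls.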
MCF10A rereplic: inducers of DNA re-replication in MCF 10A breast cells | MCF 10A DNA re-replication, Hoechst nuclear intensity, 48 h | Potency, µM (titrated, usually from 46.1 µM), for the others: at the highest dose activity, positive = re-replication, actives largely listed as activators | 350,000 tested, 2.9% active; note: potency is the fitted concentration of half-maximal effect; % of control where 0% means no effect; nearly all actives have a fitted effect of over 50% in size
* hit, by the source's call; i = inactive; ? = inconclusive; nt = not tested or not shown. Unless noted, calls come from the whole dose curve; as a rule, active = well fitted curve in the direction sought with a large enough effect; inconclusive = small, poorly fitted or top-dose-only effect, or another doubt; inactive = no such curve, though single readings can be large; an effect the other way counts as inactive or inconclusive.

SMILES | KB-3-1 tox | SW480 rereplic | KB-V1 cytotox | KCNH2 WT inh | KCNH2 3.1 block | MCF10A rereplic
CCOC(=O)C1(Cc2cccc(OC)c2)CCN(Cc2ccc(C)s2)CC1 | i | -1.3% | ? | ? | -76.1* | ?
Cc1cc(C)n(-c2nc3ccccc3nc2Nc2ccc(Cl)c(C(=O)OC(C)C)c2)n1 | i | nt | i | nt | nt | nt
COc1ccc2c(=O)c3c(=O)n(Cc4ccco4)c(-c4ccccc4)nc3oc2c1 | i | -0.1% | 4.61µM* | 3.4 | -1.1 | 21.6%
CN(c1ccccc1C(=O)Nc1ccc(F)c(Cl)c1)S(C)(=O)=O | i | -5.5% | i | -4.3 | -2.6 | -1.7%
Cc1cc(C(=O)Nc2c(C)nn(Cc3c(Cl)cccc3Cl)c2C)no1 | i | -1.2% | 9.2µM* | 6.7 | -18.5 | -4.0%
CN(C)c1ccnc(Nc2ccccc2)c1C#N | i | -4.4% | i | -9.6 | -89.6* | -4.2%
CCN(Cc1ccccc1)C(c1cc2cc(C)cc(C)c2[nH]c1=O)c1nnnn1CCOC (configuration not stated) | i | 5.4% | i | 12.4 | -7.5 | 1.3%
CN1CCN(c2ccc([N+](=O)[O-])cc2S(=O)(=O)N2CCOCC2)CC1 | i | 3.9% | i | 6.2 | 21.3 | 1.7%
CC1(C)CC(=O)C=C(NCc2cccc(C(F)(F)F)c2)C1 | i | 9.2µM* | ? | 7.2 | -1.3 | -5.3%
CC(C)(C#CC(O)(c1ccccc1)c1ccccc1)N1CCCC1 | i | -6.9% | i | 58.1 | -19.9 | 0.82µM*
C/C(=N\NC(=O)OC(C)(C)C)c1cccc([N+](=O)[O-])c1 | i | -5.0% | i | -6.1 | -12.7 | -1.7%
O=C1c2ccccc2C(=O)N1Nc1ccccc1 | i | 3.1% | i | 3.7 | -13.2 | ?
Cc1nc(N2CCOCC2)c2oc3ccccc3c2n1 | i | 6.4% | 14.6µM* | 3.1 | 18.5 | ?
O=C(Nc1cccc(O)c1)C1CC(c2cccc(Br)c2)=NO1 (configuration not stated) | i | 4.7% | i | -1.5 | -1.3 | -0.6%
Cc1cccc(C)c1NC(=S)N(Cc1cccs1)C1CCCC1 | i | 18.5% | i | -3.8 | ? | -4.0%
CCOC(=O)N1CCC(n2c(SCC(=O)NCCC3=CCCCC3)nc3ccccc3c2=O)CC1 | ? | ? | 8.2µM* | 23.9 | -21.0 | 25.9µM*
O=C(NCc1ccccc1)c1cc(=O)nc2sc(-c3ccccc3)nn12 | ? | -0.3% | 13µM* | 5.7 | 6.7 | 10.9%
O=C(NCCO)c1cc2c(s1)CCC2 | i | ? | i | -8.8 | 16.6 | 0.251µM*
Cc1ccc(CNC(=O)CCc2c(C)nc3c(c(C)nn3-c3ccc(C)cc3)c2C)cc1 | i | 2.6% | i | -13.3 | -10.9 | -0.1%
COc1ccc(OC)c(S(=O)(=O)Nc2ccc(-c3ccc4nncn4n3)cc2)c1 | 18.4µM* | 7.7% | i | -1.7 | -9.1 | ?
O=C(Nc1ccc(-c2csc(Nc3cccc(C(F)(F)F)c3)n2)cc1)c1ccccc1 | ? | ? | i | -4.5 | 16.7 | 18.4µM*
COc1ccccc1N(CC(=O)Nc1ccccc1C(F)(F)F)S(=O)(=O)c1ccc(C)cc1 | i | nt | i | nt | nt | nt
CCCCCn1c(SCC(=O)c2ccccc2)nc2cc(C(=O)NCC3CCCO3)ccc2c1=O (configuration not stated) | i | -3.4% | i | -2.5 | 26.0 | 1.4%
Cn1c(N2C(=O)CC(Cc3ccccc3)C2=O)nc2ccccc21 (configuration not stated) | i | -6.6% | i | -8.3 | -8.9 | -3.2%
CN[C@H]1CCc2cc(OC)c(OC)c(OC)c2-c2ccc(OC)c(=O)cc21 | 0.0291µM* | ? | 1.16µM* | -7.1 | -1.7 | ?
SMILES | KB-3-1 tox | SW480 rereplic | KB-V1 cytotox | KCNH2 WT inh | KCNH2 3.1 block | MCF10A rereplic
CCc1ccc(NC(=O)CC(c2ccc(C)cc2)N2Cc3ccccc3C2=O)cc1 (configuration not stated) | i | nt | i | nt | nt | nt
CN(CC(=O)Nc1ccc(F)cc1)C(=O)COC(=O)CNC(=O)c1ccc(Cl)cc1Cl | i | -33.8% | i | 0.8 | -6.4 | -1.6%
CC(O)COCC1OC2OC3C(COCC(C)O)OC(OC4C(COCC(C)O)OC(OC5C(COCC(C)O)OC(OC6C(COCC(C)O)OC(OC7C(COCC(C)O)OC(OC8C(COCC(C)O)OC(OC1C(OCC(C)O)C2OCC(C)O)C(OCC(C)O)C8OCC(C)O)C(OCC(C)O)C7OCC(C)O)C(OCC(C)O)C6OCC(C)O)C(OCC(C)O)C5OCC(C)O)C(OCC(C)O)C4OCC(C)O)C(OCC(C)O)C3OCC(C)O (configuration not stated) | i | nt | i | nt | nt | nt
Cc1nc(N)nc(Nc2ccc(Cl)cc2)c1Br | ? | -1.3% | 20.6µM* | -2.3 | -2.7 | 0.2%
CC(C)n1c(O)c(N=NC(=O)Cc2csc(N3CCOCC3)n2)c2ccccc21 | i | -0.5% | i | -6.8 | 6.4 | -18.2%
Cc1cccc(N2CCN(C(=O)CN3CCOc4ccccc43)CC2C)c1 (configuration not stated) | i | ? | i | 4.5 | -9.5 | 0.7%
O=C(CN1CCC(C(=O)c2ccc(F)cc2)CC1)NCc1ccccc1F | ? | 16.9% | 9.2µM* | -0.1 | 1.9 | -0.1%
CCN(CC(=O)Nc1ccc(OC)cc1)C(=O)c1ccccc1Sc1ccccc1C#N | i | -523.2% | i | -13.9 | -1.9 | -1.2%
CCC(C)n1cnc2c(c1=O)c1nc3ccccc3nc1n2Cc1ccc(OC)cc1 (configuration not stated) | i | 9.9% | 14.6µM* | -7.2 | -3.5 | ?
CCN(CCNC(=O)C1CCN(Cc2nc(-c3ccc(Cl)cc3)oc2C)CC1)c1ccccc1 | i | ? | 7.31µM* | -28.6 | -72.2* | ?
CN(C)CCOC(=O)CCCCCCCCC(=O)OCCN(C)C | i | 3.66µM* | i | 10.0 | 3.3 | -1.0%
COc1ccc(SC[C@H](Cc2ccccc2)N2CCN(C)CCC2=O)cc1 | i | 6.2% | i | 28.2 | -47.2 | -6.5%
CN(C)C(=O)COc1ccc2ccc(=O)oc2c1 | i | -2.1% | i | -4.5 | 5.5 | 1.1%
CC1(C)CCC(c2ccc(Cl)cc2)=C(CN2CCN(c3ccc(C(=O)NS(=O)(=O)c4ccc(N[C@H](CCN5CCOCC5)CSc5ccccc5)c(S(=O)(=O)C(F)(F)F)c4)cc3)CC2)C1 | i | nt | i | nt | nt | nt
CC1(C(=O)NCCc2ccccc2)Cc2c(-c3ccc4c(c3)OCO4)ccnc2O1 (configuration not stated) | i | nt | i | nt | nt | nt
COc1cc(C(=O)NCCC2=CCCCC2)ccc1OCc1c(C)noc1C | i | -17.8% | i | -11.0 | -1.9 | 13.8%
OC(COc1cccc2ccccc12)CN1CCN(c2ccc(Cl)cc2)CC1 (configuration not stated) | i | -14.8% | ? | 4.1 | ? | ?
